Rows were chosen to be rich in hits. Some 6% of all compounds tested hit in one or more screens of this group.
DRD3 agonist: agonists of human D3 dopamine receptor; P35462; D3R DiscoveRx beta-arrestin cells, luminescence, 90 min; max activation, %; 410,000 tested, 0.58% active; AID 652048; in the data active = max activation above about 30%
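Agonist mode: compounds and dopamine controls were applied to plated cells for 90 min at 37 degrees C after an overnight attachment at 1500 cells/well. Luminescent read-out followed 30 - 60 minutes at room temperature with DiscoveRx detection reagent.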
DRD3 antagonist: antagonists of human D3 dopamine receptor; P35462; D3R cells, DiscoveRx beta-arrestin luminescence, antagonist mode; stronger effect = lower value; max response, negative = inhibition, %; 360,000 tested, 2.5% active; in the data active = max response below about -50%; inconclusive = no clear call, values can overlap the other calls
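Cells expressing the human receptor were seeded at 1500 cells/well, incubated overnight at 37 degrees C in 5% CO2, then exposed to library compounds with dopamine controls for 90 minutes at 37 degrees C before luminescent detection.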
D1 agonist: agonists of human D1 dopamine receptor; P21728; HEK293 T-REx D1 cells, calcium flux, agonist mode; activation, % at 2 µM; 360,000 tested, 1% active; AID 504660; in the data active = activation above about 30%
Target sequence (P21728 whole entry, looked up): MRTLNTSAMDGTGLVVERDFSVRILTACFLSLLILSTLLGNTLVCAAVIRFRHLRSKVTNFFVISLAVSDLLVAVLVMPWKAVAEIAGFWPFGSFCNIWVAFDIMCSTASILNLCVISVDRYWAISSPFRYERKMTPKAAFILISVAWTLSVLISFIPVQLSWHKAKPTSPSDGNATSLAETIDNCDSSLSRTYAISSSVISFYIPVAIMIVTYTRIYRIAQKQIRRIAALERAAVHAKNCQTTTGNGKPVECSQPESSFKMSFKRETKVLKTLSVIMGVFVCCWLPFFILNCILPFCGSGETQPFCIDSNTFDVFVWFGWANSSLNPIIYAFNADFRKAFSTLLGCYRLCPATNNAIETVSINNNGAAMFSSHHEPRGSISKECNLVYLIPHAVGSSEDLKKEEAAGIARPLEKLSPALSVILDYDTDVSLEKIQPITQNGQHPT
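Inducible HEK293 T-REx D1 cells, force-coupled to calcium signalling, were plated at 4000 cells/well with tetracycline and held overnight at 30 C. After no-wash calcium dye loading, compound-evoked calcium rise over 180 s flagged agonists.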
Chronic BCR inh: inhibitors of chronic active B-cell receptor signaling. Potency, µM (doses to about 46.1 µM), usual class: inhibitors. 340,000 tested, 0.05% active. ABC-DLBCL IkBa-CBG/CBR reporter, luminescence ratio, 4 h; active = well fitted inhibition curve with a large enough effect in the signal ratio, with a control signal flat, not every such curve was filed as active; inconclusive = small, poorly fitted or top-dose-only effect, or effect the other way, or a change in a side signal; the % refers to the signal ratio
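Doxycycline induced both beetle luciferases in TMD8 lymphoma cells; IKK-driven degradation limits the IkappaBalpha-fused green signal, while red luminescence normalises for cell number and nonspecific effects. Compounds tested up to 46 uM, 4 hrs.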
D1 potentiator: human D1 dopamine receptor positive modulation; HEK293 TREx D1 cells, calcium flux, dopamine EC20 potentiation; potentiation, % at 10 µM; 360,000 tested, 0.036% active; AID 504651; P21728; in the data active = potentiation above about 30%
D1 antag: blocks dopamine activation of the human D1 receptor; P21728; HEK293 TREx D1 cells, calcium flux, dopamine EC80; stronger effect = lower value; activity change, negative = inhibition, % at 10 µM; 360,000 tested, 3.2% active; in the data active = activity change below about -30%
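Inducible Hek293 Trex D1 cells (tetracycline, overnight, 30 C). Calcium dye 30–90 min RT. Antagonist mode: EC80 dopamine added after 180 s compound read.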
Numbers stand for hits; 0 = inactive; ? = inconclusive; - = no result shown; [ ] = remark or other dose.

SMILES	DRD3 agonist	DRD3 antagonist	D1 agonist	Chronic BCR inh	D1 potentiator	D1 antag
Cc1nccn1CC(=O)N/N=C/c1cc(Br)cs1	0	0	0	0	0	0
O=C(OCc1nnc(-c2ccc(Cl)cc2)o1)C12CC3CC(CC(O)(C3)C1)C2	0	0	0	0	0	-75
Cc1cccc(C(=O)Nc2cc3c(cc2C)n(C)c(=O)n3C)c1	0	-	0	-	0	0
CCOC(=O)C1(CCOc2ccccc2)CCN(Cc2ccc(OC)cc2)CC1	0	-71.9	-	-	-	-
CCOc1ccc(S(=O)(=O)N2CCN(c3ccc(Cl)c(Cl)c3)CC2)c2ccccc12	0	-	0	-	0	0
CCCCn1c(-c2c(Cl)c(C)nn2C)n[nH]c1=S	0	0	0	0	0	0
CC(C)(C)OC(=O)N1CCC(NC(=O)c2nc[nH]c2C(=O)N2CCN(C(=O)OC(C)(C)C)CC2)CC1	0	0	0	0	0	0
CN1CCCN(Cc2ccccc2Br)CC1	0	-51	0	0	0	0
CN(c1ccccc1)S(=O)(=O)c1cccc(NC(=O)CSc2n[nH]c(N)n2)c1	0	0	0	0	0	-45
O=C(Nc1cccc([N+](=O)[O-])c1)c1ccc(-c2ccccc2)cc1	0	0	0	0	0	-59
O=C(c1ccco1)N1CCN(Cc2cccc(F)c2)CC1	36	0	0	0	0	0
CCCCNc1nc(Oc2ccc(=O)n(C)n2)nc(N(C)C)n1	0	-	0	-	0	0
O=c1c2c3c(sc2nc2n1CCC2)CCCCC3	0	0	0	0	0	0
Cc1cc(C)c(NC(=O)CCCN2C(=O)COc3ccc(C)cc32)c(C)c1	0	-	0	-	0	0
CCOc1ccc(-c2nnc(NC(=O)C3CCCC3)o2)cc1	0	-105	0	0	0	0
Cc1cccc(C)c1N1C(=O)CC(N(O)c2ccccc2)C1=O (stereo unspecified)	0	0	0	0	0	-31
CN(C)C(CNC(=O)c1ccc(C(=O)c2ccccc2)cc1)c1ccccc1 (stereo unspecified)	0	-56.5	0	0	0	0
Cc1ccc(NC(=O)C2CCN(c3nc4ccccc4[nH]3)CC2)cc1Cl	0	-	0	-	0	0
Cc1ccc(OCCN2CCN(c3ncnc4sc(C)c(C)c34)CC2)cc1	33	0	0	?	0	0
O=C(O)CC/C=C\CC[C@@H]1[C@@H](N2CCCCC2)[C@@H](O)C[C@@H]1OCc1ccc(-c2ccccc2)cc1	0	-	-	-	-	-
CCN1CCN(c2ncc3c(n2)CCN(Cc2sccc2C)C3)CC1	0	-	0	-	0	0
COc1ccccc1N1CCN(S(=O)(=O)c2ccccc2)CC1	0	0	0	?	0	0
Cc1cc(C(=O)NC2CCCc3c2cnn3-c2ccc(C(C)(C)C)cc2)nn1C (stereo unspecified)	0	0	0	?	0	-35
COCC1CCN(C(=O)c2cc(COc3cccc4cnccc34)on2)CC1	0	0	0	?	0	0
Cc1sc(NC(=O)c2sc3nc4c(C)cccc4cc3c2N)c(C#N)c1C	0	0	55.1	0	0	0
SMILES	DRD3 agonist	DRD3 antagonist	D1 agonist	Chronic BCR inh	D1 potentiator	D1 antag
CC(=O)c1coc2ccc(OCCN3CCCCC3)cc12	0	-83.5	0	0	0	0
Cc1cc(C)nc(NCCC(=O)O)n1	0	0	0	0	0	-58.1
Cc1csc(NC(=O)c2ccc(OCC3CCCO3)cc2)n1 (stereo unspecified)	0	0	0	?	0	-59.0
Cc1onc(-c2c(F)cccc2Cl)c1C(=O)c1ccc(F)cc1	0	0	0	0	0	-55
CN(Cc1ccc(Cl)cc1)C(=O)c1ccc(S(=O)(=O)NCc2ccco2)cc1	0	0	0	0	0	0
COc1cc(NC(=O)COC(=O)/C=C/c2c(C)nn(-c3ccc(F)cc3)c2Cl)cc(OC)c1	0	0	0	0	0	0
Clc1ccc(CN2C3=NCCCN3c3ccccc32)cc1	0	0	72	?	0	-60
O=C(CCn1c(=O)c2cccn2c2ccc(F)cc21)NCc1ccccc1F	0	-	0	-	0	-69.3
COc1ccc(-c2cn(Cc3ccc4c(c3)C(=O)c3ccccc3C4=O)nn2)cc1	0	0	0	0	0	0
COC(=O)N1CCCCC1c1cc(C(=O)Nc2ccccc2Cl)no1 (stereo unspecified)	0	?	-	-	-	-
CC1=C(C#N)C(c2cn(-c3ccccc3)nc2-c2cccs2)C(C#N)=C(C)N1	33.5	0	0	?	0	0
COc1ccc([C@]23Cc4cc(OC)c(OC)cc4C(O2)c2c(cc(C)oc2=O)O3)cc1	-	-	0	0[9.22 µM]	0	0
COc1ccc(S(=O)(=O)c2c(Nc3ccc(C)cc3)sc(C(=O)c3ccc4c(c3)OCO4)c2N)cc1	0	-	78	-	0	-38
Cc1ccc(S(=O)(=O)CCC(=O)Nc2ccc(Br)cc2C)cc1	0	-	0	-	0	0
CCOc1ccc(CNC2CCCc3ccccc32)cc1 (stereo unspecified)	0	-51	0	0	0	0
C=CCN1C=CC(=CC=C(C#N)C#N)C=C1	0	0	96	0	0	0
COc1cc2c(cc1OC)C(c1ccc(Cl)cc1)N(c1cccc(C#N)c1)C(=O)C2 (stereo unspecified)	0	-	0	-	0	0
COc1cccc(OC)c1OCCCNC1CCCC1	0	-54.9	0	0	0	0
CCOc1ccccc1C(=O)N(Cc1ccco1)Cc1ccco1	0	-	0	-	0	0
Oc1ccc(Br)cc1CNc1cccc2cccnc12	0	?	0	0	0	0
CC(=O)NC(=O)COC(=O)/C=C/c1c(C)nn(Cc2c(Cl)cccc2Cl)c1Cl	0	-56	0	0	0	-
COC(=O)[C@@H](N)Cc1ccc(O)c(O)c1	0	0	0	0	0	-53
Cc1ccc(-c2nnc(Nc3ccc(Cl)c(Cl)c3)c3ccccc23)cc1S(=O)(=O)NCCO	0	-	0	-	0	-49
CC1CCN(S(=O)(=O)c2ccc3c(c2)N(CC(=O)NCCCN2CCCC(C)C2)C(=O)CS3)CC1 (stereo unspecified)	0	0	0	0	0	0
CNC(=O)c1ccc(OC2CSC2)cc1	0	0	0	-	0	-49
SMILES	DRD3 agonist	DRD3 antagonist	D1 agonist	Chronic BCR inh	D1 potentiator	D1 antag
COc1ccc(NC(=O)Cn2c(=O)oc3cc(S(=O)(=O)N4CCCC4)ccc32)cc1	0	0	0	0	0	0
COCCNCc1ccccc1	0	0	0	0	0	0
COc1ccccc1N1CCN(C(=O)CSc2nc3ccccc3nc2Cc2ccc(C)cc2)CC1	34.3	-	0	-	0	0
CCOC(=O)C1(CCOc2ccccc2)CCN(Cc2cccc(OCCO)c2)CC1	0	0	0	0	0	0
COC(=O)[C@@H]1C[C@H]2CC[C@H](O)C[C@H]2N1Cc1ccc(C(C)(C)C)cc1	0	0	0	0	0	-34
O=C(NCCCN1CCCCC1)c1cc(Sc2ccc(Cl)cc2)nc2ccccc12	0	-	0	0	0	0
COCCC(=O)N1CCOCC1c1cc(C(=O)NCc2ccccc2)no1 (stereo unspecified)	0	0	-	-	-	-

Assay outcomes (PubChem)
